Drawing on PubChem BioAssay AID540317 (National Center for Advancing Translational Sciences (NCATS), 2011), this text covers Potency for 97 compounds.

The structures appear in SMILES notation. Hit rate of the full screen: of about 390,000 compounds, about 2,200 (0.56%) were called active. Where a call stands in place of a potency, no number is given. Roughly 3% stayed inconclusive and do not appear here. Calls follow the shape of the dose curve; as a rule, active = well fitted inhibition curve with a large enough effect; inconclusive = small, poorly fitted or top-dose-only effect; inactive = no such curve, though single readings can be large or run the other way. This excerpt belongs to a sample that is enriched for actives.
Potency is read from the fitted curve at half-maximal effect.

Chain of Chromobox protein homolog 1 (Homo sapiens) (P83916 whole entry, looked up): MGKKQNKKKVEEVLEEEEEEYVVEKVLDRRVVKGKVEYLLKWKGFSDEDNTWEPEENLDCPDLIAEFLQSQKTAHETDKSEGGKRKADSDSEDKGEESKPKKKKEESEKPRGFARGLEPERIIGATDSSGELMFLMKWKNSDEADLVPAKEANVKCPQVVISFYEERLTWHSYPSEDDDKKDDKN

The experiment concerns the target Chromobox protein homolog 1 (Homo sapiens) (UniProt P83916). The experiment can be described thus: HTS for Inhibitors of HP1-beta Chromodomain Interactions with Methylated Histone Tails. Also: nearly all actives have a fitted effect of over 70% in size. The following applies: AlphaScreen HP1-beta / biotin-H3K9me3 peptide binding; series mostly up to 114 µM. The procedure, abridged: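 AlphaScreen: HP1-beta (50 nM) preformed 30 min with biotin-H3(1-18)K9me3 peptide (50 nM) in PBS pH 7.4, 0.01% Tween-20. Compound added for 30 min at RT, then streptavidin donor/nickel chelate acceptor beads (10 ug/mL) for 30 min.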
(In general: Bead proximity is the source of the signal in Alpha formats.)
Take `CC(=O)Oc1ccc(OC(C)=O)c2c1C1C=CC2CC1`: the Potency was 89.1 µM (active). With `Cc1ccc(Cl)cc1NC(=O)NC1COc2ccccc2C1` (configuration not stated), the Potency entry was “inactive”.

In the case of `Cc1cc(C)cc(NC(=O)Cc2csc(C)n2)c1`, the Potency entry was “inactive”. As to `Cc1ccc(C(=O)O)cc1-c1ccc(/C=C2\SC(=O)N(CC(=O)Nc3ccc4c(c3)OCO4)C2=O)o1`, the Potency was 79.4 µM (active).

Take `Cc1ccccc1CNC(=O)CCCn1nc(C)c2sc3ccccc3c2c1=O`: the Potency entry was “inactive”.

On to `Cc1ccc(CN2COc3cc(C)c4c(oc(=O)c5ccccc54)c3C2)cc1`, for which the Potency entry was “inactive”. For the compound `COc1ccc(C(=O)CSc2c(C(C)C)cnc3c2c(=O)n(C)c(=O)n3C)cc1`, the Potency result is “inactive”. The entry for `O=C(O)C1CC=CC2CCN(C3CCCCC3)C(=O)C21` (configuration not stated) is “inactive”; for `O=S(=O)(Nc1ccc(O)c2ccccc12)c1ccc(OC(F)(F)F)cc1` it is 44.7 µM (active). Regarding `Cc1ccc(C)c(Cn2c(CCCNC(=O)C3CCCCC3)nc3ccccc32)c1`, the Potency result is “inactive”. The entry for `Oc1ccc(Cl)cc1C1C=C(c2ccc3c(c2)OCO3)NC(c2c(F)cccc2Cl)N1` (configuration not stated) is “inactive”; for `CCc1nc2nc(C)cc(Nc3ccc(F)c(Cl)c3)n2n1` it is “inactive”; for `Cc1n[nH]c(=O)n1-c1ccc(Oc2ccccc2)cc1` it is “inactive”. In the case of `Cc1ccc(NN=Nc2nc3c([nH]2)c(=O)n(C)c(=O)n3C)cc1`, the Potency was 35.5 µM (active). Next, `Cc1ccc(-c2onc(C)c2C)cc1S(=O)(=O)Nc1ccccn1`: “inactive”; `Cc1ccc(Nc2nc3ccccc3nc2-n2nc(C)cc2C)c(Cl)c1`: “inactive”; `COCCCn1c(SCC(=O)NC2CCCC2)nnc1-c1ccccc1`: “inactive”.

Turning to `COc1ccc(Cl)cc1S(=O)(=O)N1CCC(c2ccncc2)CC1`, the Potency entry was “inactive”. Next, `COc1ccc(CNC(=O)CSCc2nc(-c3ccccc3F)oc2C)cc1`: “inactive”; `Cc1cccc(C)c1Nc1c(-c2ccccc2O)nc2ncccn12`: “inactive”; `Cc1ccc(C)c(N2CCN(c3ccc4cc(S(=O)(=O)N5CCC(C)CC5)ccc4n3)CC2)c1`: “inactive”. As for `COc1ccc(N(C)C(=O)C2CCN(S(=O)(=O)c3cc(Br)cc4c3N(C(C)=O)CC4)CC2)cc1`, the Potency result is “inactive”. The entry for `COc1cccc(NC(=O)N2CCN(C(=O)c3nsc4ccccc34)CC2)c1` is “inactive”. The entry for `CCOC(=O)c1ccc(NC(=O)c2c(NCc3cccs3)sc3c2CCCC3)cc1` is “inactive”; for `O=C(COc1ccccc1)Nc1ccc(N2CCN(C(=O)c3cccs3)CC2)cc1` it is “inactive”. As for `Fc1ccc(CSc2nc(NCc3ccccc3)c3ccccc3n2)cc1`, the Potency result is “inactive”. The entry for `Cc1ccc(NC(=O)C2CCN(S(=O)(=O)c3cc(-c4noc(C)n4)ccc3C)CC2)c(C)c1` is “inactive”; for `CN1/C(=c2/s/c(=C3/C(=O)N(c4ccccc4)NC3=Nc3ccccc3)n(C)c2=O)C(C)(C)c2ccccc21` it is 28.2 µM (active); for `O=C(NCc1ccccn1)[C@]1(C(F)(F)F)C[C@H](CCc2ccccc2)CCCO1` it is “inactive”.

In the case of `Cc1sc(NC(=O)C2C3CCC(O3)C2C(=O)O)c(C(=O)OC(C)C)c1-c1ccc(Cl)cc1` (configuration not stated), the Potency is 4.47 µM (active).

Regarding `O=C1Cc2cc(S(=O)(=O)Nc3ccc(OC(F)(F)F)cc3)cc3c2N1CCC3`, the Potency result was “inactive”. As for `COc1ccc(CCC(=O)NCCc2csc(-c3ccc(Cl)cc3)n2)cc1`, the Potency result was “inactive”.

Regarding `CCOc1cccc(NC(=O)c2ccc(F)c(S(=O)(=O)N(CC)c3cccc(C)c3)c2)c1`, the Potency result is “inactive”.

For `CCN(CC)S(=O)(=O)c1ccc2c(c1)N(CC(=O)NCC(C)c1ccccc1)C(=O)CO2` (configuration not stated), the Potency entry was “inactive”. The entry for `O=C(NCc1ccccc1)c1cc(-c2cccc(Cl)c2)on1` is “inactive”; for `O=C(CSc1nc2ccccc2nc1Cc1ccccc1)N1CCCCC1` it is “inactive”; for `CSC1=N/C(=C\C=C\c2cccs2)C(=O)S1` it is 28.2 µM (active). Next, `Cc1cc(C)cc(NC(=O)CSc2nc3nccnc3c(=O)n2CCc2c[nH]c3ccccc23)c1`: “inactive”; `CCOC(=O)C1=C(NC(=S)NC(=O)c2ccccc2)c2ccccc2CC1(C)C`: “inactive”.

`CN=c1scc(-c2cc(OC)ccc2OC)n1/N=C/c1c(C)[nH]c2ccccc12`: the Potency was 31.6 µM (active). Next, `CCN(CC)Cc1nc2sc(C)c(C)c2c(=O)[nH]1`: “inactive”. Next, `COc1ccc(CCNS(=O)(=O)c2cc(-c3cc(C)no3)ccc2C)cc1OC`: “inactive”; `CCOc1ccc(S(=O)(=O)N2CCN(C(=S)NCC3CCCO3)CC2)cc1` (configuration not stated): “inactive”. The entry for `COc1ccc(C(=O)Nc2ccc(-n3nncc3-c3ccccc3)cc2)cc1OC` is “inactive”; for `O=C(CN1CCN(c2ccc(O)cc2)CC1)Nc1cc(S(=O)(=O)N2CCOCC2)ccc1Cl` it is 79.4 µM (active); for `Cc1sc2nc(CC(N)=O)[nH]c(=O)c2c1-c1ccccc1` it is “inactive”.

Take `O=[N+]([O-])c1ccc(N2CCN(c3ccc(O)cc3)CC2)c(Cl)c1`: the Potency was 50.1 µM (active). Turning to `COc1cc(C2c3c(oc4ccccc4c3=O)C(=O)N2c2nc(C)c(C)s2)ccc1O` (configuration not stated), the Potency entry is “inactive”. Next, `COc1ccc(OC)c(-n2nnc(-c3nc(-c4cc(OC)c(OC)c(OC)c4)no3)c2C)c1`: “inactive”. The entry for `Cc1ccc(-c2ccc(CCC(=O)O)n2-c2ccc(C(N)=O)cc2)cc1` is “inactive”; for `COc1ccc(N2CCN(C(CNS(=O)(=O)c3ccc(C)cc3)c3ccccc3)CC2)cc1` (configuration not stated) it is 31.6 µM (active); for `CCn1c(SCC(=O)NC2CC2)nnc1-c1ccncc1` it is “inactive”. Take `CCCNC(=O)C1CCC(Cn2c(=O)c3sccc3n(Cc3ccccc3F)c2=O)CC1` (configuration not stated): the Potency result is “inactive”. On to `Cc1cc([N+](=O)[O-])c(NC2CCCCC2)c([N+](=O)[O-])c1`, for which the Potency was 15.8 µM (active).

On to `Cc1cc(C=O)c(C)n1-c1ccc(NC2CCCCC2)c([N+](=O)[O-])c1`, for which the Potency is 25.1 µM (active). Next, `CNC(=O)[C@]1(C(F)(F)F)C[C@H](CCc2ccccc2)CCCO1`: “inactive”; `Cc1ccc(NC(=O)C(Cc2ccccc2)NS(=O)(=O)c2ccc3c(c2)oc(=O)n3C)cc1C` (configuration not stated): “inactive”; `NS(=O)(=O)c1ccc(NC(=O)CSc2nnc3c(n2)[nH]c2ccccc23)cc1`: “inactive”. Turning to `COc1ccc(Cl)cc1NC(=O)c1sc2nc3c(cc2c1N)CN(C)CC3`, the Potency result was “inactive”. The entry for `CCOc1ccc(NC(=O)c2cc(S(=O)(=O)N3CCCC3)c[nH]2)cc1` is “inactive”; for `CCOC(=O)c1ccccc1NC(=O)c1sc2nc(-c3ccc(F)cc3)cn2c1C` it is “inactive”; for `CCOCCCNC(=O)c1c(NC(=O)Cc2coc3c(C)c(C)ccc23)sc2c1CCC2` it is “inactive”. Next, `COc1cc(/C=N/Nc2ccc(C)cc2)cc(Br)c1O`: 79.4 µM (active); `Cc1cc(Nc2cc(N3CCN(C)CC3)nc(Sc3ccc(NC(=O)C4CC4)cc3)n2)n[nH]1`: “inactive”; `COc1ccc(-c2nc3c4ccccc4n(CC(=O)Nc4ccc(C(C)=O)cc4)c(=O)n3n2)cc1`: “inactive”.

In the case of `Cc1ccc(NC(=O)Nc2sc3nc4n(c(=O)c3c2C)CCC(C)CC4)c(Cl)c1` (configuration not stated), the Potency result is “inactive”. As to `CN(C)c1ccc(S(=O)(=O)NCC(=O)NCC2CCCCC2)cc1[N+](=O)[O-]`, the Potency result was “inactive”. Next, `COc1cc(OC)c2c(c1C(CCN1CCCCC1)c1ccc(N(C)C)cc1)OC(=O)CC2c1ccc(N(C)C)cc1` (configuration not stated): “inactive”; `COc1ccc(N2CCN(c3cc(C)nc4nncn34)CC2)cc1`: “inactive”. For `S=C(Nc1ccc(Cl)cc1Cl)N1CCCC1`, the Potency result was “inactive”. The figure for `CC1CCCCC1NC(=O)CSc1nnc(-c2ccncc2)n1CCCN(C)C` (configuration not stated) is 28.2 µM (active). Next, `Oc1ccc(Br)cc1C1C=C(c2ccc3c(c2)OCO3)NC(c2ccc(Cl)cc2)N1` (configuration not stated): “inactive”; `CC(=O)N1CCCc2cc(S(=O)(=O)N3CCC(C(=O)NC4CCCCC4)CC3)ccc21`: “inactive”; `COc1ccc(S(=O)(=O)NC(C)C(=O)N2CCCCCC2)cc1` (configuration not stated): “inactive”. The entry for `CC(=O)OCC(NC(=O)C(Cc1ccccc1)NC(=O)OC(C)(C)C)C1OC(n2ccc(=O)[nH]c2=O)C(OC(C)=O)C1OC(C)=O` (configuration not stated) is “inactive”; for `COc1ccc(OCc2n[nH]c(=S)n2N)cc1` it is 10 µM (active); for `COc1ccc(CNC(=O)C2CCC(CNc3c(N4CCOCC4)c(=O)c3=O)CC2)cc1` (configuration not stated) it is “inactive”.

In the case of `CCN(CC)S(=O)(=O)c1cccc(-c2n[nH]c(=S)n2/N=C/c2ccc(C(=O)OC)cc2)c1`, the Potency was 50.1 µM (active).

In the case of `O=C(CC1C(=O)N(c2ccccc2)C(=O)N1CCc1cccs1)Nc1ccc(F)cc1` (configuration not stated), the Potency entry is “inactive”.

`Cc1c(Cl)cccc1NC(=O)C(=O)NCCc1csc2nc(-c3ccccc3F)nn12`: the Potency entry was “inactive”. Next, `COc1ccc(CNC(=O)CCc2c(C)nn(-c3ccc(N4CCCC4)nn3)c2C)cc1`: “inactive”; `COc1ccccc1CNC(=O)C(=O)NCC(c1ccco1)S(=O)(=O)c1ccc(F)cc1` (configuration not stated): “inactive”.

Turning to `CCC(C)N1C(=O)S/C(=C/c2ccc(Sc3nc4ccccc4[nH]3)o2)C1=O` (configuration not stated), the Potency entry was “inactive”.

`O=C1/C(=C/c2ccc3c(c2)OCO3)CCC/C1=C\c1ccc2c(c1)OCO2`: the Potency was 28.2 µM (active). Consider `CCC(=O)N1CCc2cc(S(=O)(=O)NC(CC(C)C)C(=O)NCCc3cccc(C)c3)ccc21` (configuration not stated), for which the Potency entry is “inactive”. The figure for `C=CS(=O)c1sc(Cl)c(N2CCOCC2)c1[N+](=O)[O-]` (configuration not stated) is 44.7 µM (active); for `Cc1ccc(CNC(=O)C2(C(F)(F)F)C/C(=C\CCO)CCCO2)o1` (configuration not stated) it is “inactive”; for `CCN(C(=O)CSc1nnc(C)n2c1cc1occc12)c1ccccc1` it is “inactive”. Next, `O=C(NCCc1ccccc1)c1cnc2sc(N3CCCC3)nn2c1=O`: “inactive”; `C/C=C(\C)C(=O)N1CC2(CC(c3cccc(NC(=O)CCCCC)c3)=NO2)C[C@@H]1C(N)=O` (some centres not stated): “inactive”; `Cc1cccc(C)c1NC(=O)CNC(=O)C1CCCC1`: “inactive”. The entry for `Nc1[nH][nH]c(=O)c1N=Nc1ccc2c(c1)OCO2` is “inactive”. `COc1ccc(CCn2c3c(c(=O)[nH]c2=S)CN(C(C)C)CN3)cc1OC`: the Potency entry is “inactive”. The entry for `O=C(NCCc1ccc(Cl)cc1)C1CCCN1C(=O)NCc1ccccc1` (configuration not stated) is “inactive”; for `CC1CCN(C(=S)c2ccc(-c3ccc(Cl)cc3Cl)o2)CC1` it is 22.4 µM (active).

Consider `C=C1CCN(Cc2ccc(OC)cc2)S(=O)(=O)c2ccccc21`, for which the Potency entry is “inactive”. The entry for `COc1ccc(S(=O)(=O)NCC(c2ccc(C)cc2)N2CCN(C)CC2)cc1OC` (configuration not stated) is “inactive”.
